Measurements published in the supplement of paper PMC13380429.

Tested on: Vero E6 infected with SARS-CoV-2
Assay: inhibition of SARS-CoV-2 cytopathic effect; higher = more antiviral protection, active = above 15
Details: 48 h

Measured: inhibition of SARS-CoV-2 cytopathic effect

CN[C@@H](C)[C@H]1[C@H](O)C[C@@]2(C)[C@@H]3CC[C@H]4C(C)(C)[C@@H](NC)CC[C@@]45C[C@@]35CC[C@]12C [cyclovirobuxin-D]
inactive: 1 nM -0.38% | 8.33 nM 2.73% | 100 nM 3.9% | 833.33 nM 2.48% | 10000 nM -7.38%

CC(C)[C@H](C(=O)Nc1ccc(C(=O)NO)cc1)c1ccccc1
inactive: 1 nM 3.84% | 8.33 nM 0.31% | 100 nM -0.75% | 833.33 nM 1.02% | 10000 nM 0.89%

C[C@@H]1C[C@H]2[C@@H]3CCC4=CC(=O)C=C[C@]4(C)[C@@]3(F)[C@@H](O)C[C@]2(C)[C@H]1C(=O)CO [desoximetasone]
inactive: 1 nM -2.66% | 8.33 nM 0.15% | 100 nM -1.47% | 833.33 nM 1.96% | 10000 nM 0.8%

CCC1(c2ccccc2)C(=O)NCNC1=O [primidone]
inactive: 1 nM 0.5% | 8.33 nM -0.36% | 100 nM -1.1% | 833.33 nM 0.53% | 10000 nM 1.81%

NC(=O)OCC(O)COc1ccc(Cl)cc1 (stereo not given) [chlorphensin-carbamate]
inactive: 1 nM 2.19% | 8.33 nM -1.72% | 100 nM 1.24% | 833.33 nM 2.98% | 10000 nM 4.44%

OC[C@H]1O[C@H]([S-])[C@H](O)[C@@H](O)[C@@H]1O.[Au+] [aurothioglucose]
inactive: 1 nM 0.67% | 8.33 nM -0.7% | 100 nM -0.3% | 833.33 nM 0.93% | 10000 nM 0.69%

CCOC(=O)[C@]12CC1/C(=N\O)c1ccccc1O2 (stereo not given in full)
inactive: 1 nM 1.49% | 8.33 nM -0.95% | 100 nM -1.19% | 833.33 nM -3.34% | 10000 nM -1.39%

O=C(O)CNC(=O)c1ccccc1I [2-iodohippuric-acid]
inactive: 1 nM 3.32% | 8.33 nM 2.66% | 100 nM 0.05% | 833.33 nM 0.88% | 10000 nM 0.58%

O=C(C=Cc1ccccc1)NC(NC(=S)Nc1ccc(Cl)cc1)C(Cl)(Cl)Cl (stereo not given)
inactive: 1 nM 0.51% | 8.33 nM 0.81% | 100 nM -4.17% | 833.33 nM -1.91% | 10000 nM -5.67%

NS(=O)(=O)c1cc2c(cc1Cl)NC(CC1CCCC1)NS2(=O)=O (stereo not given) [cyclopenthiazide]
inactive: 1 nM 1.26% | 8.33 nM 2.37% | 100 nM -0.67% | 833.33 nM -2.85% | 10000 nM -0.14%

CC(=O)OCC(CCn1cnc2cnc(N)nc21)COC(C)=O [famciclovir]
inactive: 1 nM -0.42% | 8.33 nM -2.15% | 100 nM -3.04% | 833.33 nM -0.25% | 10000 nM -2.48%

Cn1nnnc1SCC1=C(C(=O)O)N2C(=O)[C@@H](NC(=O)[C@H](OC=O)c3ccccc3)[C@H]2SC1 [cefamandole-nafate]
inactive: 1 nM -1.93% | 8.33 nM -0.03% | 100 nM -2.69% | 833.33 nM -3.24% | 10000 nM -0.65%

CC(=O)OCC1=C(C(=O)O)N2C(=O)[C@@H](NC(=O)CSc3ccncc3)[C@H]2SC1 [cephapirin]
inactive: 1 nM -1.67% | 8.33 nM 4.78% | 100 nM 6.28% | 833.33 nM 5.89% | 10000 nM 2.88%

Nc1nc(-c2nn(Cc3ccccc3F)c3ncccc23)ncc1C1CC1
inactive: 1 nM 1.54% | 8.33 nM 2.15% | 100 nM -0.39% | 833.33 nM -2.42% | 10000 nM -5.17%

COc1cc2nccc(Oc3ccc(NC(=O)Nc4ccc(F)cc4F)c(F)c3)c2cc1OC
inactive: 1 nM -0.54% | 8.33 nM 1.76% | 100 nM 4.46% | 833.33 nM 4.37% | 10000 nM 5.75%

OC(CNCC(O)C1CCc2cc(F)ccc2O1)C1CCc2cc(F)ccc2O1 (stereo not given) [nebivolol]
inactive: 1 nM -8.56% | 8.33 nM -2.57% | 100 nM -0.54% | 833.33 nM -2.81% | 10000 nM -3.97%

CC[C@@H](CO)NCCN[C@@H](CC)CO [ethambutol]
inactive: 1 nM 3.83% | 8.33 nM 4.26% | 100 nM 4.86% | 833.33 nM 5.12% | 10000 nM 2.55%

CC(C)c1c(NC(=O)Nc2ccc(Cl)cc2)c(=O)n(-c2ccccc2)n1C
inactive: 1 nM 0.15% | 8.33 nM 0.39% | 100 nM 0.07% | 833.33 nM -1.16% | 10000 nM -0.11%

CC(C)c1nc(CN(C)C(=O)N[C@H](C(=O)N[C@@H](Cc2ccccc2)C[C@H](O)[C@H](Cc2ccccc2)NC(=O)OCc2cncs2)C(C)C)cs1 [ritonavir]
inactive: 1 nM 0.04% | 8.33 nM 0.25% | 100 nM -0.08% | 833.33 nM 3.37% | 10000 nM 0.85%

CC(C)(C)NCC(O)COc1cc(Cl)ccc1Cl (stereo not given) [cloranolol]
inactive: 1 nM -3.31% | 8.33 nM -3.27% | 100 nM -3.87% | 833.33 nM -3.29% | 10000 nM -8.51%

NC(N)=Nc1nc(CSCCN/C=N/S(=O)(=O)c2ccc(Br)cc2)cs1 [ebrotidine]
inactive: 1 nM -0.49% | 8.33 nM 1.21% | 100 nM 5.48% | 833.33 nM -0.19% | 10000 nM -2.58%

NC(=O)Cc1cccc(C(=O)c2ccccc2)c1N [nepafenac]
inactive: 1 nM -0.09% | 8.33 nM 1.07% | 100 nM -0.56% | 833.33 nM -1.36% | 10000 nM -2.65%

CN1C(=O)CN=C(c2ccccc2)c2cc(Cl)ccc21 [diazepam]
inactive: 1 nM -0.19% | 8.33 nM 0.35% | 100 nM 1.99% | 833.33 nM 0.56% | 10000 nM 0.22%

CC(=O)OCC(=O)[C@H]1CC[C@H]2[C@@H]3CCC4=CC(=O)CC[C@]4(C)[C@H]3CC[C@]12C [deoxycorticosterone-acetate]
inactive: 1 nM -2.24% | 8.33 nM 0.58% | 100 nM -1.58% | 833.33 nM -4.23% | 10000 nM -0.48%

O=C(O)/C=C/c1ccc(-c2ccc(O)c(C34CC5CC(CC(C5)C3)C4)c2)cc1 [adarotene]
inactive: 1 nM -0.41% | 8.33 nM -0.4% | 100 nM 0.7% | 833.33 nM -4.11% | 10000 nM -6.23%

CC(C)(CC(=O)N1CCCC1)NCC(=O)N1C[C@@H](F)C[C@H]1C#N
inactive: 1 nM 1.83% | 8.33 nM 0.33% | 100 nM -0.99% | 833.33 nM -1.3% | 10000 nM -0.94%

O=C1CCC2CCC(=O)N12 [rolziracetam]
inactive: 1 nM 0.67% | 8.33 nM 1.21% | 100 nM 1.49% | 833.33 nM -1.36% | 10000 nM -2.89%

Nc1nc(O)c2ncn(CCC(CO)CO)c2n1 [penciclovir]
inactive: 1 nM -0.77% | 8.33 nM -0.01% | 100 nM -0.81% | 833.33 nM 0.81% | 10000 nM -2.4%

O=C(NCc1cccc(O)c1)Nc1nc(-c2ccncc2)cs1
inactive: 1 nM 1.7% | 8.33 nM 1.65% | 100 nM -1.57% | 833.33 nM -6.16% | 10000 nM -6.11%

Cn1nc(-c2cccc(F)c2)n(C)c1=S [suritozole]
inactive: 1 nM 3.45% | 8.33 nM 1.68% | 100 nM 1.49% | 833.33 nM 1.52% | 10000 nM 1.85%

CCOC(=O)[C@@H](C)Oc1cccc2c(=O)n(CC(=O)Nc3ccc4c(c3)OCCO4)ccc12
inactive: 1 nM -1.29% | 8.33 nM 1.77% | 100 nM 0.7% | 833.33 nM -5.6% | 10000 nM -5.98%

OCCOCCN1CCN(C(c2ccccc2)c2ccc(Cl)cc2)CC1 (stereo not given) [hydroxyzine]
inactive: 1 nM 1.41% | 8.33 nM 0.93% | 100 nM 1.56% | 833.33 nM -1.88% | 10000 nM -4.3%

CC(C)(C)NC(=O)N[C@H](C(=O)N1C[C@H]2[C@@H]([C@H]1C(=O)NC(CC1CCC1)C(=O)C(N)=O)C2(C)C)C(C)(C)C (stereo not given in full) [boceprevir]
inactive: 1 nM 0.88% | 8.33 nM -0.31% | 100 nM -1.61% | 833.33 nM -1.89% | 10000 nM 1.17%

O=[N+]([O-])c1cnc(Sc2nnc(O)n2-c2ccc3c(c2)OCCO3)s1
inactive: 1 nM 0.17% | 8.33 nM 0.75% | 100 nM 1.8% | 833.33 nM 0.05% | 10000 nM -17.7%

CC(C)=CCC/C(C)=C/CC/C(C)=C/CCC(=O)OC/C=C(\C)CCC=C(C)C [geranyl-farnesylacetate]
inactive: 1 nM -0.32% | 8.33 nM 0.94% | 100 nM -2.76% | 833.33 nM 0.87% | 10000 nM 1.54%

O=C(O)CCN(O)C(=O)CCCCCCCCC1CC1
inactive: 1 nM 2.3% | 8.33 nM -1.05% | 100 nM 1.09% | 833.33 nM 4.48% | 10000 nM 5.29%

CN1CCN(CC/C=C2/c3ccccc3Sc3ccc(S(=O)(=O)N(C)C)cc32)CC1 [thiothixene]
inactive: 1 nM -3.86% | 8.33 nM -3.67% | 100 nM -4.39% | 833.33 nM -3.71% | 10000 nM 14%

CCS(=O)(=O)N1CC(CC#N)(n2cc(-c3ncnc4[nH]ccc34)cn2)C1 [baricitinib]
inactive: 1 nM 3.34% | 8.33 nM -0.51% | 100 nM -1.28% | 833.33 nM 0.06% | 10000 nM -2.55%

O=C(O)c1ccccc1 [benzoic-acid]
inactive: 1 nM 0.45% | 8.33 nM -0.31% | 100 nM -1.57% | 833.33 nM -0.13% | 10000 nM -0.09%

COC(=O)C1=C(C)NC(C)=C(C(=O)OCC(C)C)C1c1ccccc1[N+](=O)[O-] (stereo not given) [nisoldipine]
inactive: 1 nM -1.53% | 8.33 nM 0.72% | 100 nM -2.24% | 833.33 nM -0.83% | 10000 nM 1.64%
